# Measles CPE = protection of cells from measles virus; 140,000 tested, 1.5% active; AID 841; protection (pct of control), % at 4 µM; Measles virus-infected cells, CPE protection, absorbance; in the data active means protection mostly above about 24%, no sharp cut-off; inactive means mostly below about 26%
# IL1B NFkB pot = enhances IL-1B driven NFkB nuclear translocation; activation, % at 2 µM; 94,000 tested, 0.3% active; HUVEC IL-1B NFkB p65 nuclear translocation imaging;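 active means activation above 40%, about the mean plus 3 SD, also judged a hit on visual image review; inconclusive means activation above 40% but not a hit on visual review; inactive means activation not above 40% and no visual hit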;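 further: percent activation is computed from the nuclear over cytoplasmic p65 intensity ratio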
# IL1B cytotox = toxic to HUVEC cells under IL-1B stimulation. HUVEC cell count loss, Hoechst imaging, IL-1B stimulated. cell count reduction, % at 2 µM. 94,000 tested, 0.41% active. AID 845;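 active means cell count reduction more than 3 SD above the screen-wide mean, cut at about 70% in these data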;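 further: normalized per plate to untreated control cells as the no-loss baseline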
# NFkB transloc inh = blocks IL-1B driven NFkB nuclear translocation in HUVEC cells; 94,000 tested, 0.43% active; inhibition, % at 2 µM; HUVEC IL-1B NFkB p65 nuclear translocation imaging; AID 796;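 active means inhibition above about 30% together with a positive call from visual inspection of the well image, limit read from the data; inconclusive means inhibition above a set limit but visual check negative; inactive means inhibition not above a set limit, visual check negative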;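 further: nuclear over cytoplasmic p65 intensity ratio measured by imaging; 0% = IL-1B stimulated DMSO wells and 100% = unstimulated DMSO wells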
# * = called active by the depositor; ? = inconclusive; . = no result given. An excerpt weighted towards active compounds, which were near 2.1% of everything screened.
SMILES,Measles CPE,IL1B NFkB pot,IL1B cytotox,NFkB transloc inh
Cn1ncc(Cl)c1C(=O)Nc1ccc(Cl)cn1,28*,-6,-37,6
Cc1ccc(NS(=O)(=O)c2ccc(OCC(=O)N3CCOCC3)cc2)cc1,6,7,14,-7
NC(=O)C1CCCN(S(=O)(=O)c2ccc(Br)cc2)C1 (stereo not given),11,30,-27,-30
CC1(C)N([O-])C2=C(c3ccccc3C2=O)[N+](=O)C1(C)C,2,19,-130,-20
Cc1cccc(C)c1NC(=O)CS(=O)CC(=O)NC1CCCc2ccccc21 (stereo not given),5,.,.,.
O=C(Oc1ccccc1)c1cccc(COC(=O)c2cnccn2)c1,3,30,87*,-30
CCOC(=O)C1(C)NC(c2ccc(OC)cc2OC)C2C(=O)N(c3cccc(OC)c3)C(=O)C21 (stereo not given),8,-12,11,12
COc1cccc(NC(=O)COC(=O)c2nc3nccc(C)n3n2)c1,76*,2,0,-2
CC1CCCC(C)N1C(=O)CSc1nnc(NC(=O)Cc2cccs2)s1 (stereo not given),46*,-13,-11,12
O=C(NN1CCOCC1)c1cc(-c2ccc(Cl)c(Cl)c2)nc2ccccc12,8,.,.,.
Cc1cc(N2CCN(c3ccccc3Cl)CC2)n2cc(-c3ccccc3)nc2n1,30*,17,-27,-17
c1ccc(CSc2nnc(-c3sccc3-n3cccc3)o2)cc1,4,-5,3,5
COCC(C)n1c(SCC(=O)NC(=O)Nc2ccc3c(c2)OCCO3)nc2ccccc2c1=O (stereo not given),11,0,16,0
COc1ccccc1C(=O)NCCCNc1ccc([N+](=O)[O-])cc1,27*,.,.,.
CC1CCCCN1S(=O)(=O)c1ccc(NC(=O)CSc2nnnn2C)cc1 (stereo not given),9,.,.,.
CC1(C)CC(=O)C2=C(C1)N(Cc1ccccc1)C(=O)C2(O)C(F)(F)F (stereo not given),6,-4,1,4
COc1ccc(NC(=O)c2cc3cc(OC)ccc3oc2=N)cc1,16,.,.,.
O=C(O)c1ccc(CSc2nc(-c3ccccc3)cc(C(F)(F)F)n2)cc1,34*,.,.,.
Cc1cc2c(c(SCC(=O)NCCc3ccccc3)n1)C(=O)OC2,5,-3,-11,3
CCN(Cc1ccccc1)C(=O)Cn1cnc2c1c(=O)n(C)c(=O)n2C,9,-1,13,1
CCCNC(=O)C(=O)N/N=C/c1cccs1,50*,.,.,.
Cc1cccc(-c2noc(CN(C(=O)c3ccc(Br)o3)C(C)C)n2)c1,19,-6,-30,6
O=S(=O)(Nc1ccccc1)c1ccc(Oc2ncc(C(F)(F)F)cc2Cl)cc1,41*,-4,-36,4
COc1cccc(N=c2oc3c(C)ncc(CO)c3cc2C(=O)Nc2ccccc2OC)c1,13,-2,-6,2
Cc1cc(NS(=O)(=O)c2ccc(NC(=O)CCCOc3ccc(Cl)cc3)cc2)no1,2,-9,-30,9
SMILES,Measles CPE,IL1B NFkB pot,IL1B cytotox,NFkB transloc inh
O=C(CCn1c(=O)c2sccc2n(CC(=O)OCc2ccccc2)c1=O)NCc1ccccc1,9,-16,-7,16
CC(C)(C)c1cc2cccnc2n1Cc1cccc(Cl)c1,2,2,-14,-2
COc1ccc(OC(=O)CCCN2C(=O)c3ccccc3C2=O)cc1,8,6,86*,-6
CCCCNS(=O)(=O)c1ccc(S(=O)(=O)N2CCC3(CC2)OCCO3)cc1,17,.,.,.
Cc1nnc(SCC(=O)NCCc2ccccc2)[nH]c1=O,.,-2,-14,2
O=C(O)c1ccccc1O,43*,.,.,.
Cc1cnc(NC(=O)CSc2nnc(-c3cccs3)n2C)s1,20,-3,-54,3
CC(C)OCCCNC(=O)c1ccc2c(c1)ncn2C1CCCC1,8,.,.,.
COCC(=O)N(Cc1cc2cc(OC)ccc2[nH]c1=O)c1ccc(C)cc1,8,-2,0,2
CCC(C)Sc1nc2c(c(=O)[nH]c(=O)n2C)n1C (stereo not given),6,7,91*,-7
C=CCn1c(=O)c2ccccc2n2c(SCc3cc(=O)n4ccsc4n3)nnc12,66*,15,-26,-16
N#Cc1c2n(c3c(=O)n(CC(=O)c4ccc([N+](=O)[O-])cc4)cnc13)CCCCC2,2,.,.,.
O=C(Nc1ccccc1)OCCNC(=O)c1cccc(Cl)c1,29*,-2,3,2
C=CCSc1nnc(-c2ccccc2NC(=O)CC)c(=O)[nH]1,7,12,-137,-12
O=C(Nc1ccccc1)Nc1ccc(F)c([N+](=O)[O-])c1,10,.,.,.
CCC(=O)n1nc(-c2ccc(Cl)cc2)nc1NCc1ccccc1,8,21,15,-21
COc1ccc2c(c1)OC1(C)CC2C(C(=O)c2ccccc2OC)C(=O)N1 (stereo not given),31*,.,.,.
Cc1noc(C)c1S(=O)(=O)NCCN1CCN(c2ccccc2)CC1,7,-31,10,31*
Cc1ccc(NC(=O)c2scc3c2CCCC3)cc1,20,.,.,.
Cc1ccc2oc(-c3ccc(C)c(NC(=S)NC(=O)c4cccs4)c3)nc2c1,59*,.,.,.
Cc1nc2ccccc2c(=O)n1NC(=O)c1ccc(F)cc1Cl,3,0,8,0
COc1ccc(C(=O)Oc2c(C)occc2=O)cc1OC,48*,-4,11,4
O=C1C=C(c2ccccc2)OC(=O)C1C(=O)c1ccccc1 (stereo not given),27*,1,-37,-1
COc1cc(NC(=O)Cn2nc(C(F)(F)F)c3c2CCCC3)cc(OC)c1OC,4,16,71*,-16
CCOC(=O)N1CCN(C(=O)c2ccc3c(c2)sc2nc(-c4ccc(OC)cc4)cn23)CC1,63*,6,-19,-6
SMILES,Measles CPE,IL1B NFkB pot,IL1B cytotox,NFkB transloc inh
Cc1noc2ncc(C(=O)c3cc(F)ccc3O)cc12,3,30,93*,-30
CCOC(=O)c1ccc(NC(=O)CC2S/C(=N/N=C/c3c[nH]c4ccccc34)NC2=O)cc1 (stereo not given),28*,.,.,.
CC(C)(C)CC(=O)NCCCCCCNC(=O)CC(C)(C)C,12,.,.,.
CN(C)S(=O)(=O)c1ccc(NS(=O)(=O)/C=C/c2ccccc2)cc1,44*,13,-12,-13
O=C(CCc1nc2ccccc2[nH]c1=O)OCC(=O)c1ccc(Cl)cc1,36*,-7,-19,7
O=C(COC(=O)c1cccnc1Cl)NCc1ccc2c(c1)OCO2,33*,.,.,.
CCOC(=O)C(/C=N/c1cc(C)nn1-c1ccccc1)=C(\C)O,9,0,-45,-8
CN(C)S(=O)(=O)c1ccc(Cl)c(NC(=O)c2ccncc2)c1,9,.,.,.
COc1ccc(Oc2c(C)oc3c(CN4CCOCC4)c(O)ccc3c2=O)cc1,34*,9,-16,-9
Cc1noc(C)c1C(=O)OCC(=O)NCCC1=CCCCC1,15,114*,-2,-114
O=C(c1ccc2c(=O)n3c(nc2c1)CCCCC3)N1CCN(C(c2ccccc2)c2ccccc2)CC1,42*,1,3,-1

# Compound activity as filed in PubChem.
